Nine molecules from PubChem BioAssay (NCI) can be followed below.

About 83,000 compounds went through this panel and 20% of them were active in at least one assay; those are over-represented in the sample as a whole.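 Step 1: grow cells in 96-well plates. Step 2: add test compound at a single concentration. Step 3: incubate 48 h. Step 4: record percent growth.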 A number with no mark means an inactive call. Calls of active or inactive are those of the source. Rule for the calls: active = growth percent below 10; inactive = the rest.

Common to all, as to test: NCI-60 one-dose screen, 48 h (100 = growth as untreated, 0 = no growth, -100 = all killed)
The test system of one assay is SR leukemia. The settings on record: 10 µM unless noted.
Another assay relates to RPMI-8226 leukemia. The settings on record: 10 µM unless noted.
The subject of another assay is OVCAR-8 ovarian. The settings on record: 10 µM unless noted.
A further assay relates to OVCAR-5 ovarian. The settings on record: 10 µM unless noted.
The test system of the next assay is OVCAR-4 ovarian. Particulars: 10 µM unless noted.
The next assay concerns SK-OV-3 ovarian. Particulars: 10 µM unless noted.
The subject of another assay is IGROV1 ovarian. Particulars: 10 µM unless noted.
In the next assay the test system is OVCAR-3 ovarian. Particulars: 10 µM unless noted.
The test system of another assay is HS 578T breast. Particulars: 10 µM.
The next assay concerns NCI/ADR-RES ovarian. The settings on record: 10 µM unless noted.
The next assay has as its system T-47D breast. The settings on record: 10 µM unless noted.
A further assay deals with BT-549 breast. Particulars: 10 µM unless noted.
The subject of a further assay is MDA-MB-435 melanoma. The settings on record: 10 µM unless noted.
Another assay deals with SW-620 colon. The settings on record: 10 µM unless noted.
The next assay concerns HCT-116 colon. The settings on record: 10 µM unless noted.
For the next assay, the system named is HCC-2998 colon. Particulars: 10 µM.
For the next assay, the system named is KM12 colon. The settings on record: 10 µM unless noted.
The next assay concerns MCF7 breast. The settings on record: 10 µM unless noted.

In the case of `CC(=O)CC1CCCC1c1ccc2ccccc2c1` (centres undefined), the growth is 104% with SR leukemia; 103% in the assay with RPMI-8226 leukemia; 100% with OVCAR-8 ovarian; 97.2% in the assay on OVCAR-5 ovarian; 112% in the assay on OVCAR-4 ovarian; 101% with SK-OV-3 ovarian. For the same molecule, the growth in the assay on IGROV1 ovarian is 101%; in the assay on OVCAR-3 ovarian, 105%; with HS 578T breast, 100%; in the assay on NCI/ADR-RES ovarian it was 102%; in the assay with T-47D breast, 90%; in the assay on BT-549 breast, 109%. The growth in the assay on MDA-MB-435 melanoma is 111%; in the assay on SW-620 colon, 106%; in the assay with HCT-116 colon, 104%; in the assay with HCC-2998 colon it was 86.8%; in the assay on KM12 colon, 106%.

As to `COc1ccc2nc3cc(Cl)ccc3c(Nc3ccc(N(C)C)cc3)c2c1`, the growth was 1.55% (active) in the assay on SR leukemia; 27.2% with RPMI-8226 leukemia; 90.5% with OVCAR-8 ovarian; 110% with OVCAR-5 ovarian; 88.7% in the assay with OVCAR-4 ovarian; 85.7% in the assay on SK-OV-3 ovarian. Also, the growth is 97% in the assay on IGROV1 ovarian; 95.9% in the assay on OVCAR-3 ovarian; 109% in the assay with HS 578T breast; 87.1% in the assay on NCI/ADR-RES ovarian; 86.3% with T-47D breast; 72.1% in the assay with BT-549 breast. Besides, the growth in the assay on MDA-MB-435 melanoma is 99.9%; with SW-620 colon, 95.1%; in the assay with HCT-116 colon, 96.9%; in the assay on HCC-2998 colon, 91.9%.

In the case of `COC(=O)C1CCc2sc3ncnc(Nc4cn[nH]c4C(=O)Nc4ccc(CN5CCN(C)CC5)cc4)c3c21` (centres undefined), the growth in the assay on SR leukemia is -25.7% (active); in the assay with RPMI-8226 leukemia it was 8.36% (active); in the assay on OVCAR-8 ovarian, 16.6%; with OVCAR-5 ovarian, -2.74% (active); in the assay on OVCAR-4 ovarian, 23.5%; in the assay with SK-OV-3 ovarian it was 6.43% (active). Also, the growth in the assay with IGROV1 ovarian is 4.94% (active); with OVCAR-3 ovarian, 11.4%; in the assay on HS 578T breast it was -3.1% (active); in the assay with NCI/ADR-RES ovarian it was 54.4%; in the assay on T-47D breast, 17.8%; in the assay on BT-549 breast, -0.677% (active). Besides, the growth in the assay with MDA-MB-435 melanoma is 22.3%; in the assay on SW-620 colon, -10.9% (active); in the assay with MCF7 breast it was 4.8% (active); with HCC-2998 colon, 27.2%; in the assay with KM12 colon, 9.84% (active).

Consider `Cc1cc2c3c(cccc3c1)C(=O)c1ccccc1-2`, for which the growth with SR leukemia is 96.6%; in the assay on RPMI-8226 leukemia, 109%; in the assay on OVCAR-8 ovarian, 107%; in the assay with OVCAR-5 ovarian, 100%; in the assay with OVCAR-4 ovarian it was 94.8%; with SK-OV-3 ovarian, 107%. For the same molecule, the growth in the assay with IGROV1 ovarian is 90.5%; with OVCAR-3 ovarian, 90.2%; with HS 578T breast it was 99.6%; with NCI/ADR-RES ovarian, 77.9%; in the assay with T-47D breast it was 92.1%; in the assay on BT-549 breast, 95.3%. The growth is 103% in the assay on MDA-MB-435 melanoma; 94.7% in the assay on SW-620 colon; 82% with MCF7 breast; 98.2% in the assay on HCC-2998 colon; 93.3% in the assay on KM12 colon.

Take `CCN1CCN(c2nc(C)cc(N(CCCNc3ccnc4cc(Cl)ccc34)Cc3ccc4c(c3)OCO4)n2)CC1`: the growth with SR leukemia is -45.2% (active); with RPMI-8226 leukemia, -41.9% (active); in the assay on OVCAR-8 ovarian it was -12.4% (active); in the assay with OVCAR-5 ovarian, 51.6%; in the assay with OVCAR-4 ovarian, 2.74% (active); in the assay with SK-OV-3 ovarian, 33.3%. Further, the growth in the assay on IGROV1 ovarian was 0.209% (active); with OVCAR-3 ovarian, -28.3% (active); in the assay on HS 578T breast, -44.8% (active); in the assay with NCI/ADR-RES ovarian, 30.2%; with T-47D breast, -60.9% (active); with BT-549 breast, -53.1% (active). The growth in the assay on MDA-MB-435 melanoma is -86.8% (active); in the assay with SW-620 colon, -32.3% (active); in the assay with MCF7 breast, 7.69% (active); in the assay on HCT-116 colon, -9.36% (active); in the assay with HCC-2998 colon, -40.3% (active); with KM12 colon, 23.7%.

For the molecule `CC(N)C(Cc1ccc(Cl)cc1)c1ccc(Cl)cc1` (centres undefined), the growth is -9.14% (active) in the assay with SR leukemia; 25.3% in the assay on RPMI-8226 leukemia; 71.5% in the assay on OVCAR-8 ovarian; 77.9% in the assay on OVCAR-5 ovarian; 71.7% in the assay with OVCAR-4 ovarian; 81.9% with SK-OV-3 ovarian. Besides, the growth in the assay on IGROV1 ovarian is 77.8%; with OVCAR-3 ovarian, 87.2%; in the assay with HS 578T breast, 71.6%; in the assay with NCI/ADR-RES ovarian, 87.5%; in the assay with T-47D breast it was 54.8%; with BT-549 breast it was 77.6%. Further, the growth in the assay on MDA-MB-435 melanoma is 56.5%; in the assay with SW-620 colon it was 57.3%; in the assay on HCT-116 colon, 35%; in the assay with HCC-2998 colon, -6.15% (active); in the assay on KM12 colon, 63%.

For the molecule `COc1ccc(-c2nc(N)ncc2Oc2ccccc2OC)c(O)c1`, the growth with SR leukemia is 27.9%; in the assay on RPMI-8226 leukemia, 25.7%; in the assay with OVCAR-8 ovarian, 35.6%; in the assay on OVCAR-5 ovarian, 60.2%; in the assay on OVCAR-4 ovarian, 75.7%; with SK-OV-3 ovarian, 24.8%. Moreover, the growth was 48.7% in the assay on IGROV1 ovarian; -4.77% (active) in the assay on OVCAR-3 ovarian; 36.2% with HS 578T breast; 17.9% in the assay on NCI/ADR-RES ovarian; 35.5% with T-47D breast; 36% in the assay with BT-549 breast. Also, the growth was -16.6% (active) with MDA-MB-435 melanoma; 20.6% in the assay with SW-620 colon; 23.4% with MCF7 breast; 15.9% with HCT-116 colon; 29.5% in the assay on KM12 colon.

`CC(C)=CCc1cc2c(cc1O)C1=C(C(=O)C3=C(NCCS3(=O)=O)C1=O)C(C=C(C)C)O2` (centres undefined): the growth with SR leukemia was 6.83% (active); with RPMI-8226 leukemia, 43.3%; in the assay on OVCAR-8 ovarian it was 13.4%; in the assay with OVCAR-5 ovarian, 154%; in the assay on OVCAR-4 ovarian, 32.9%; with SK-OV-3 ovarian, 69.3%. The growth in the assay on IGROV1 ovarian was 1.26% (active); in the assay with OVCAR-3 ovarian it was -0.915% (active); in the assay with HS 578T breast it was 73.5%; in the assay with NCI/ADR-RES ovarian, 86.6%; in the assay on T-47D breast it was 10.1%; with BT-549 breast it was 40.3%. Also, the growth with MDA-MB-435 melanoma is -62.3% (active); in the assay on SW-620 colon it was 6.34% (active); in the assay on MCF7 breast it was -43.2% (active); in the assay on HCT-116 colon, -21.2% (active); in the assay on HCC-2998 colon, 32.4%; in the assay with KM12 colon it was 54.5%.

In the case of `CC(C)C1CCC(C)C(C2(C#N)C(N)=NC(N)=C2C#N)C1=O` (centres undefined), the growth in the assay on SR leukemia is 102%; in the assay with RPMI-8226 leukemia, 89%; in the assay with OVCAR-8 ovarian, 106%; with OVCAR-5 ovarian, 103%; with OVCAR-4 ovarian, 90.8%; in the assay on SK-OV-3 ovarian it was 107%. Further, the growth in the assay with IGROV1 ovarian was 94.4%; with OVCAR-3 ovarian, 98%; with HS 578T breast, 101%; in the assay on NCI/ADR-RES ovarian, 97.1%; with T-47D breast, 83.6%; in the assay on BT-549 breast, 98.8%. Further, the growth is 101% in the assay with MDA-MB-435 melanoma; 102% in the assay with SW-620 colon; 99.2% in the assay with HCT-116 colon; 95.8% in the assay on HCC-2998 colon; 92.9% in the assay on KM12 colon.
